# Screening results: PubChem, several laboratories
# Most compounds without a hit are left out; they make up all but 6.6% or so of the library.
# Mdm2 MdmX PPI: human Mdm2/MdmX binding inhibition. hit rate 3% among 330,000. AID 485346. SaOS-2 split-luciferase Mdm2/MdmX complementation, luminescence. inhibition, % at 8 µM. O15151+Q00987;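 active means inhibition of at least 50% at 8 µM in the primary screen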
# Target sequence (O15151 whole entry, looked up): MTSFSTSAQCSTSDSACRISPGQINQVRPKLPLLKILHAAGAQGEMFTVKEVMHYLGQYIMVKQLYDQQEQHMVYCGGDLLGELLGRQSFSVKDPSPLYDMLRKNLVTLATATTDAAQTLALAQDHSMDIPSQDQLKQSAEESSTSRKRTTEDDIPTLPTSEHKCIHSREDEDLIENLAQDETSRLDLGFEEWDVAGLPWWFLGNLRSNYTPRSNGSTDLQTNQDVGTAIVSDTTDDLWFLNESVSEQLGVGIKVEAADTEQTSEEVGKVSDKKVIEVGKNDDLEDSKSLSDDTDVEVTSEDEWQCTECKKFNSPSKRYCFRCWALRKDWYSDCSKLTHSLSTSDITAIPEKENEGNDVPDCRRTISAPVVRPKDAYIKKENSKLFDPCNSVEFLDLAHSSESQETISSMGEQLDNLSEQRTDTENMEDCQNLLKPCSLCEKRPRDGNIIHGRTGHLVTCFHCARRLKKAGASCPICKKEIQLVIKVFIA
# Target sequence (Q00987 whole entry, looked up): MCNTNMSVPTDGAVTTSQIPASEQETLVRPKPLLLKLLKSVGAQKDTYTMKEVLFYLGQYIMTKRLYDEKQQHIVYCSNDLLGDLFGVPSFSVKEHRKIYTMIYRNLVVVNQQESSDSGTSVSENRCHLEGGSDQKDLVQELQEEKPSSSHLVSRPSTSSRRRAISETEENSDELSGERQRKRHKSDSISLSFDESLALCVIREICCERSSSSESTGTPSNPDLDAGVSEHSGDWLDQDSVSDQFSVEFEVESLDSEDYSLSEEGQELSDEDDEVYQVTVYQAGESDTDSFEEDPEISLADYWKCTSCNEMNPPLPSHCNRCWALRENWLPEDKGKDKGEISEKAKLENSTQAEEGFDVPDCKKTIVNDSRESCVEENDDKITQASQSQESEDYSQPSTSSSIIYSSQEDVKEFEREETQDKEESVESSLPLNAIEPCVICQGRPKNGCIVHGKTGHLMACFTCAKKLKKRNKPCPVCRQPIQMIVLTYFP
# CSC inhib: cancer stem cell inhibition | inhibition, % at 7.5 µM | cancer stem cell-like cells viability, luminescence | hit rate 1.1% among 300,000; in the data active means inhibition above about 75%; inconclusive means no clear call, values can overlap the other calls; tested in HMLE shEcad cells
# GRIN3A LBD mod: modulators (binders) of human NR3A ligand-binding domain | Tm shift relative to glycine control, % at 25 µM | AID 1259313 | NR3A LBD differential scanning fluorimetry, Tm shift; 0% = protein alone, 100% = glycine-bound protein | hit rate 2.5% among 340,000;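 active means melting temperature shift of at least 10% of the positive control shift, at one fixed dose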
# Beta cell apopt: blocks beta cell apoptosis; AID 435005; protection from apoptosis, % (test concentration not listed); hit rate 0.8% among 300,000; INS-1E cytokine-induced death, ATP luminescence, 48 h; percent of positive-control rescue, neutral wells zero;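 active means Every replicate reaches about 75%, or at least half do and their mean reaches it too, limit read from the data; inconclusive means At least half of replicates reach the limit but their mean does not; inactive means Under half of replicates reach the limit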;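 further: 0% = cytokine-treated negative control wells and 100% = positive control rescue; higher means more ATP so stronger rescue from cytokine killing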
# Gli-Sufu antag: Gli-Sufu pathway antagonism. AID 588413. inhibition, % at 5 µM. Sufu-KO-LIGHT fibroblasts, Gli luciferase reporter luminescence. hit rate 0.74% among 340,000;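 active means inhibition above about 55%, limit read from the data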;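 further: 0% = DMSO-treated cells and 100% = wells with medium but no cells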
# MPTP block: blocks calcium-induced mitochondrial swelling | AID 602449 | isolated mouse mitochondria, Ca2+ swelling absorbance, 30 min | inhibition, % at 10 µM | hit rate 1.4% among 360,000;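 active means inhibition of 50% or more, scaled per plate between neutral and stimulator controls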;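 further: 0% = DMSO wells given calcium and 100% = 1 mM EGTA wells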
# Mdm2 MdmX conf: confirmation of human Mdm2/MdmX interaction inhibitors. shares compounds with Mdm2 MdmX PPI. Mdm2-MdmX binding, luminescent assay. inhibition, % at 8 µM. hit rate 55% among 10,000. AID 489028; in the data active means inhibition above about 40%
# Full FLuc ctr: inhibits full-length luciferase, flagging false Mdm2/MdmX hits; hit rate 77% among 6,200; AID 504607; shares compounds with Mdm2 MdmX PPI; inhibition, % at 8 µM; SaOS-2 full-length luciferase counterscreen, luminescence;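 active means mean inhibition at 8 µM reaching about 37%, which flags the compound as non-specific, limit read from the data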;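 further: p53-null SaOS-2 cells with luciferase driven by a doxycycline-inducible promoter; compound on cells about two nights before reading with doxycycline added after day one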
# Gli antag conf: confirmation of Gli-SUFU pathway antagonists; inhibition, % at 5 µM; Sufu-KO-LIGHT cells, Gli luciferase reporter, luminescence; shares compounds with Gli-Sufu antag; hit rate 40% among 2,500;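 active means mean inhibition at 5 µM reaching about 45%, limit read from the data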;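 further: plate controls were DMSO-treated cells for no effect and wells lacking cells for full effect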
# Gli cytotox: counter-screen for Gli-SUFU antagonists: cytotoxicity; shares compounds with Gli-Sufu antag; Sufu-KO-LIGHT cells cytotoxicity, ATP luminescence; cytotoxicity, % at 5 µM; hit rate 32% among 2,500;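 active means mean cytotoxicity at 5 µM above about 25%, limit read from the data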;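 further: cells exposed to compound overnight for roughly 16 to 18 hours; plate controls were DMSO wells with cells for no effect and medium without cells for full effect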
# Wnt3a counter: counter-screen for Gli-SUFU antagonists: Wnt3a reporter inhibition | shares compounds with Gli-Sufu antag | Wnt-LIGHT cells, Wnt3a-driven luciferase reporter, luminescence | inhibition, % at 6.25 µM | hit rate 20% among 2,500 | AID 651995;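 active means mean inhibition above about 25%, limit read from the data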
# Rh123 counter: mitochondrial membrane potential, counter-screen; AID 624504; isolated mitochondria, Rhodamine 123 fluorescence; inhibition, % at 10 µM; shares compounds with MPTP block; hit rate 78% among 5,000; in the data active means inhibition above about 22%;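 further: 0% = DMSO vehicle and 100% = positive control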
# MPTP abs DR: dose response confirmation of mitochondrial permeability transition pore inhibitors; shares compounds with MPTP block; isolated mitochondria swelling, absorbance; IC50, µM; hit rate 58% among 780; AID 651561; in the data active means IC50 below about 20 µM
# MPTP cs DR: MPTP inhibitor counter-screen activity, dose response; shares compounds with MPTP block; isolated mitochondria counterscreen, fluorescence read-out; IC50, µM; hit rate 49% among 780; in the data active means IC50 below about 80 µM
# Numbers without * were called inactive; ? = inconclusive; nt = no result given; + = active, no number.
SMILES,Mdm2 MdmX PPI,CSC inhib,GRIN3A LBD mod,Beta cell apopt,Gli-Sufu antag,MPTP block,Mdm2 MdmX conf,Full FLuc ctr,Rh123 counter,others
Cc1ccc[n+](CC(=O)/C=C2\N(C)c3ccccc3C2(C)C)c1,-15,31,0,68,12,1,nt,nt,nt,
NC(N)=Nc1nc(CCN2C(=O)c3ccccc3C2=O)cs1,14,-4,4,5,4,7,nt,nt,nt,
COc1ccc(OCCSCc2nnc(NC(=O)Nc3ccc(Cl)cc3)s2)cc1,63*,21,2,16,-2,94*,3,nt,71*,
CCOC(=O)c1sc(NC(=O)c2cc(-c3ccccc3C)nc3ccccc23)c(C#N)c1C,97*,89*,24*,39,63*,112*,92*,32,87*,Gli antag conf=82*;Gli cytotox=20;Wnt3a counter=74*
CC(=O)Nc1ccc(S(=O)(=O)Nc2c(C)n(C)n(-c3ccccc3)c2=O)cc1,13,-8,0,-10,3,0,nt,nt,nt,
CN1CCN(C(=O)C2Cc3c(-c4ccc5c(c4)OCO5)ccnc3O2)CC1 (centres undefined),nt,nt,nt,nt,nt,0,nt,nt,nt,
COc1ccccc1NCC(=O)n1nc(C)cc1C,-17,8,0,-2,51,2,nt,nt,nt,Gli antag conf=22;Gli cytotox=5;Wnt3a counter=-4
CCSc1nnc(NC(=O)NC(CC)(C(F)(F)F)C(F)(F)F)s1,90*,99*,0,39,26,88*,36,64*,102*,
N=c1c2c(-c3ccccc3)c(-c3ccccc3)n(Cc3ccco3)c2ncn1CCCN1CCOCC1,100*,32,-2,?,10,71*,88*,56*,-4,
CC[C@]12c3[nH]c4cc(-c5ccco5)ccc4c3CCN1C(=O)[C@@H](CC(=O)NCCC1=CCCCC1)C[C@@H]2C(=O)N1CCN(C(=O)c2ccco2)CC1,27,nt,-3,nt,2,0,nt,nt,nt,
CN1C(C(=O)Nc2ccc(OC(F)(F)F)cc2)=CC(c2cccs2)=NS1(=O)=O,58*,-4,6,-2,4,74*,33,48*,84*,
Cc1nnsc1-c1onc(C)c1C(=O)Nc1cc(Cl)cc(Cl)c1,76*,25,7,77*,7,84*,16,nt,79*,
CC(=O)Nc1ccc(C(=O)COC(=O)C2CC2)c(F)c1,-20,nt,1,nt,-3,0,nt,nt,nt,
COC(=O)COc1ccc(S(=O)(=O)NCc2ccc3c(c2)OCO3)cc1,-5,3,0,4,-14,0,nt,nt,nt,
FC(F)(F)c1cc(CO[C@@H]2CCCN[C@@H]2c2ccccc2)cc(C(F)(F)F)c1,59*,15,0,16,-8,103*,30,nt,-20,MPTP abs DR=4.3*;MPTP cs DR=54*
CCC(=O)NC(=S)NNC(=O)c1ccc(OC)cc1,-25,20,-2,nt,2,0,nt,nt,nt,
COC(=O)[C@]12CCCCC=C1N(Cc1ccccc1)C(=O)[C@H](CC(=O)NCC1CCCCC1)C2,nt,nt,nt,nt,nt,0,nt,nt,nt,
Fc1ccc(NC(=S)Nc2ccc(F)c(Cl)c2)cc1Cl,64*,2,12*,37,8,92*,28,nt,89*,
O=C(N/N=C/c1cn(-c2cccs2)nc1-c1ccccc1)c1ccccc1O,63*,23,26*,7,-15,99*,15,nt,32*,
CN1/C(=C\C(=O)CSc2cccc[n+]2[O-])C(C)(C)c2ccccc21,8,-41,1,14,27,0,nt,nt,nt,
O=C(Nc1cc(Cl)cc(Cl)c1)Nc1cnccn1,75*,26,5,47,-3,62*,30,nt,101*,
COc1ccccc1NC(=O)c1c(Nc2ccccc2C)sc(C(=O)Nc2cccc(Cl)c2)c1N,75*,74,31*,nt,8,87*,27,nt,51*,
N=c1n(CCN2CCCCC2)c2ccccc2n1CC(O)COc1ccccc1 (centres undefined),61*,8,-5,8,19,98*,38,81*,12,MPTP abs DR=18*;MPTP cs DR=68*
Cc1ccc(Nc2cc(C)nc(NCc3ccccc3)n2)cc1,57*,?,-3,105*,52,56*,35,nt,45*,Gli antag conf=29;Gli cytotox=23;Wnt3a counter=-19
N#C/C(=N/Nc1ccc(OC(F)(F)F)cc1)C(N)=S,78*,62,16*,88*,61*,83*,88*,35,87*,
SMILES,Mdm2 MdmX PPI,CSC inhib,GRIN3A LBD mod,Beta cell apopt,Gli-Sufu antag,MPTP block,Mdm2 MdmX conf,Full FLuc ctr,Rh123 counter,others
COc1ccc(NC(=O)c2c(Nc3ccccc3)sc(C(=O)c3ccc(F)cc3)c2N)cc1,62*,38,0,104*,75*,92*,19,nt,83*,Gli antag conf=85*;Gli cytotox=35*;Wnt3a counter=81*
Cc1ccc(NC(=O)Cc2ccc(Cl)cc2)cc1S(=O)(=O)N1CCCCCC1,4,nt,6,15,4,29,nt,nt,nt,
Oc1ccc(CCNc2ncnc3ccc(Cl)cc23)cc1,64*,86*,-30,107*,61*,95*,73*,29,97*,
CCN(CC)S(=O)(=O)c1cccc(NC(=O)/C=C/c2cccc([N+](=O)[O-])c2)c1,nt,1,2,4,51,50,nt,nt,nt,Gli antag conf=23;Gli cytotox=14;Wnt3a counter=-45
CN1C(=O)/C(=C/c2cc(N=Nc3ccccc3)ccc2O)SC1=S,92*,+,372*,4,12,95*,47*,53*,61*,
CC1Cn2c(CCc3ccccc3)nnc2S1 (centres undefined),-1,-16,1,0,54,1,nt,nt,nt,Gli antag conf=19;Gli cytotox=2;Wnt3a counter=-7
CC(=O)c1ccc(-n2nnnc2SCC(=O)NC2CCCCC2)cc1,35,-14,0,1,-19,0,nt,nt,nt,
Cc1ccc(S(=O)(=O)Nc2nc3ccccc3nc2Nc2cccc(S(=O)(=O)N3CCCC3)c2)cc1,53*,114*,10,31,24,82*,51*,93*,41*,
